About 8,800 targets were measured; listed, in parts, are those with a hit and a random draw of the rest. About 0.5% of all pairs of compound and target were hits.
Key:
Experiment in all cases: log2 fold change, soluble protein after heating vs DMSO (PISA); higher = thermal stabilisation; K562 lysate, 10 uM; active = over 0.2 and 3.5 SD of the protein, either way, in both replicates (recomputed)
vemurafenib = compound: CCCS(=O)(=O)Nc1ccc(F)c(C(=O)c2c[nH]c3ncc(-c4ccc(Cl)cc4)cc23)c1F [vemurafenib]
Procedure, shortened: (§1)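 A 30 min treatment with 10 μM compound was applied to crude K562 extract at 1 mg/mL protein in PBS pH 7.4 with 1 mM MgCl2. Heating for 3 min spanned 48°C-58°C, after which aliquots were pooled, adjusted to 0.5% NP-40 at 4°C and spun at 21,000xg for 90 min. TMTpro 16plex LC-MS/MS of the supernatant, with channel sums equalised, gave values recorded as log-two fold change in thermal stability against solvent controls, from duplicates.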

[1] = compound: CCCS(=O)(=O)Nc1ccc(F)c(C(=O)c2c[nH]c3ncc(Cl)cc23)c1F
Procedure, shortened: as §1

barasertib = compound: CCN(CCCOc1ccc2c(Nc3cc(CC(=O)Nc4cccc(F)c4)[nH]n3)ncnc2c1)CCOP(=O)(O)O [barasertib]
Procedure, shortened: as §1

[2] = compound: CC[C@@H]1C(=O)N(C)c2cnc(Nc3ccc(C(=O)NC4CCN(C)CC4)cc3OC)nc2N1C1CCCC1
Procedure, shortened: as §1

volasertib = compound: CC[C@@H]1C(=O)N(C)c2cnc(Nc3ccc(C(=O)N[C@H]4CC[C@H](N5CCN(CC6CC6)CC5)CC4)cc3OC)nc2N1C(C)C [volasertib]
Procedure, shortened: as §1

[3] = compound: CCn1c(C(=O)N(C2CC2)C2CC2)cc2c3c(ncn3C)c(Nc3cc(C)n(C)n3)nc21
Procedure, shortened: as §1

[4] = compound: CCn1cc(-c2ccnc3[nH]c(-c4cccc(CN(C)C)c4)cc23)c(-c2ccc(NC(=O)N(C)C)cc2)n1
Procedure, shortened: as §1

[5] = compound: CN1CCC(CNc2ccc3ncc(-c4cccc(OC(F)(F)F)c4)n3n2)CC1
Procedure, shortened: as §1

saracatinib = compound: CN1CCN(CCOc2cc(OC3CCOCC3)c3c(Nc4c(Cl)ccc5c4OCO5)ncnc3c2)CC1 [saracatinib]
Procedure, shortened: as §1

sotrastaurin = compound: CN1CCN(c2nc(C3=C(c4c[nH]c5ccccc45)C(=O)NC3=O)c3ccccc3n2)CC1 [sotrastaurin]
Procedure, shortened: as §1

alvocidib = compound: CN1CC[C@H](c2c(O)cc(O)c3c(=O)cc(-c4ccccc4Cl)oc23)[C@H](O)C1 [alvocidib]
Procedure, shortened: as §1

Tubastatin A = compound: CN1CCc2c(c3ccccc3n2Cc2ccc(C(=O)NO)cc2)C1 [Tubastatin A]
Procedure, shortened: as §1

[6] = compound: CNC(=O)C1=CC=CC=C1NC2=NC(=NC=C2Cl)NC3=C(C=C(C=C3)N4CCOCC4)OC
Procedure, shortened: as §1

defactinib = compound: CNC(=O)c1ccc(Nc2ncc(C(F)(F)F)c(NCc3nccnc3N(C)S(C)(=O)=O)n2)cc1 [defactinib]
Procedure, shortened: as §1

[7] = compound: CNc1nc(-c2ccc3c(N)n[nH]c3c2)cc(N2C[C@@H](C(=O)NC3CCCCC3)CC[C@H]2C)n1
Procedure, shortened: as §1

encorafenib = compound: COC(=O)N[C@@H](C)CNc1nccc(-c2cn(C(C)C)nc2-c2cc(Cl)cc(NS(C)(=O)=O)c2F)n1 [encorafenib]
Procedure, shortened: as §1

[8] = compound: COC(=O)[C@H](CCSC)NC(=O)C1=C(C=C(C=C1)NC[C@H](CS)N)C2=CC=CC=C2
Procedure, shortened: as §1

alisertib = compound: COc1cc(Nc2ncc3c(n2)-c2ccc(Cl)cc2C(c2c(F)cccc2OC)=NC3)ccc1C(=O)O [alisertib]
Procedure, shortened: as §1

[9] = compound: COc1cc2nc(-c3cc(F)ccc3O)nc(N[C@@H]3CNC[C@H]3C(C)(C)O)c2cc1OC
Procedure, shortened: as §1

gefitinib = compound: COc1cc2ncnc(Nc3ccc(F)c(Cl)c3)c2cc1OCCCN1CCOCC1 [gefitinib]
Procedure, shortened: as §1

Measured: log2 fold change

FHOD1 (UniProt Q9Y613)
UniProt Q9Y613, sequence (Q9Y613 whole entry, looked up): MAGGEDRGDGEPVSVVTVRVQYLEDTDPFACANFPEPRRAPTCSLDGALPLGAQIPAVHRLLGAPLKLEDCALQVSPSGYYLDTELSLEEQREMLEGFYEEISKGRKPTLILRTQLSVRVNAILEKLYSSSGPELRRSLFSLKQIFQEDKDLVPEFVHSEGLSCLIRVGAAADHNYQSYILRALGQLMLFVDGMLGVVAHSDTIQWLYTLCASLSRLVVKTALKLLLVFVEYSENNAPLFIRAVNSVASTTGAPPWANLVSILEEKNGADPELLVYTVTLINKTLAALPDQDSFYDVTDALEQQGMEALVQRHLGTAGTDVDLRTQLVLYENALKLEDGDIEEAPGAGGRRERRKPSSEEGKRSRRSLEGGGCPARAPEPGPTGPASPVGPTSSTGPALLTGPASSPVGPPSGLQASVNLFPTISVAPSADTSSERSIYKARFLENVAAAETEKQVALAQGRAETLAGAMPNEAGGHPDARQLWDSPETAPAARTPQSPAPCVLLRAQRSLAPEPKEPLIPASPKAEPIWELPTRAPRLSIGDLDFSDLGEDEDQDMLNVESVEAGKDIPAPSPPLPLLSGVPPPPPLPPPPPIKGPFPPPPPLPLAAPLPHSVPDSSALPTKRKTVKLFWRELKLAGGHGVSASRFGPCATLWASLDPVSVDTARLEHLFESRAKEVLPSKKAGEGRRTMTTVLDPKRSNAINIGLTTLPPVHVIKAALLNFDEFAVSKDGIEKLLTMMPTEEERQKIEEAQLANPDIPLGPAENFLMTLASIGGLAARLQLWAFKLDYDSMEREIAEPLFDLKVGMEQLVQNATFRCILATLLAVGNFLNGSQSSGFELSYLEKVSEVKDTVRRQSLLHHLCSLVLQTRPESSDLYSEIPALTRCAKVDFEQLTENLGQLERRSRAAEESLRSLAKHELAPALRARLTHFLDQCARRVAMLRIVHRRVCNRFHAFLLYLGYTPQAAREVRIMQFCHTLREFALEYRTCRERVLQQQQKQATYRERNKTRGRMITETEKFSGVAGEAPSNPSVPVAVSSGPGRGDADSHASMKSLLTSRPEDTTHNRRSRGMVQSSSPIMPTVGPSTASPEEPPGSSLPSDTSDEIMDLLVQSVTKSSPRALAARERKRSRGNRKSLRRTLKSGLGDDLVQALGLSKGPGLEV
inactive: vemurafenib -0.018 | [1] 0.018 | barasertib 0.042 | [2] -0.05 | volasertib -0.034 | [3] 0.048 | [4] 0.013 | [5] -0.017 | saracatinib 0.015 | sotrastaurin 0.036 | alvocidib -0.034 | Tubastatin A -0.129 | [6] 0.014 | defactinib 0.033 | [7] 0.006 | encorafenib 0.021 | [8] 0.028 | alisertib 0.011 | [9] 0.002 | gefitinib -0.013

FOXJ3 (UniProt Q9UPW0)
UniProt Q9UPW0, sequence (Q9UPW0 whole entry, looked up): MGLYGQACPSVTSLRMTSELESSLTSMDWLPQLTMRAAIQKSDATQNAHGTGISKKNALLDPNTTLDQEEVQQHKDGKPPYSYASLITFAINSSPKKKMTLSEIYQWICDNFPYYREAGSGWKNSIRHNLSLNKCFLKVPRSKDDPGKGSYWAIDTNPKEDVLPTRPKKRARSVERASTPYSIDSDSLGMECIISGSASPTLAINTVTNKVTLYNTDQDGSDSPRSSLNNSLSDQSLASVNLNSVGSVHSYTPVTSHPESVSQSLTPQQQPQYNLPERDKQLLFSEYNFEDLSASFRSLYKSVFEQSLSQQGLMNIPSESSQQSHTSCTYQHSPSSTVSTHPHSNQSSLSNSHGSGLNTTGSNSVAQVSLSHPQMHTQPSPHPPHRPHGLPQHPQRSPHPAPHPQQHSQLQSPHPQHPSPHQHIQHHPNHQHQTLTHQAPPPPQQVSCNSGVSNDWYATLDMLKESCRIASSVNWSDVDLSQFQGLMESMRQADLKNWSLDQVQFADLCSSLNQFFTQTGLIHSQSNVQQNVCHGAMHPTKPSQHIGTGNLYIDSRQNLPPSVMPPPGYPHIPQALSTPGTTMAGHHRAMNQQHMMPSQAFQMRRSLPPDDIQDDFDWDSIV
inactive: vemurafenib 0.111 | [1] 0.124 | barasertib 0.038 | [2] 0.054 | volasertib -0.096 | [3] 0.02 | [4] 0.032 | [5] -0.08 | saracatinib 0.023 | sotrastaurin 0.018 | alvocidib -0.009 | Tubastatin A -0.03 | [6] -0.031 | defactinib 0.014 | [7] 0.033 | encorafenib 0.055 | [8] -0.137 | alisertib -0.028 | [9] 0 | gefitinib 0.054

EEF1AKNMT (UniProt Q8N6R0)
UniProt Q8N6R0, sequence (Q8N6R0 whole entry, looked up): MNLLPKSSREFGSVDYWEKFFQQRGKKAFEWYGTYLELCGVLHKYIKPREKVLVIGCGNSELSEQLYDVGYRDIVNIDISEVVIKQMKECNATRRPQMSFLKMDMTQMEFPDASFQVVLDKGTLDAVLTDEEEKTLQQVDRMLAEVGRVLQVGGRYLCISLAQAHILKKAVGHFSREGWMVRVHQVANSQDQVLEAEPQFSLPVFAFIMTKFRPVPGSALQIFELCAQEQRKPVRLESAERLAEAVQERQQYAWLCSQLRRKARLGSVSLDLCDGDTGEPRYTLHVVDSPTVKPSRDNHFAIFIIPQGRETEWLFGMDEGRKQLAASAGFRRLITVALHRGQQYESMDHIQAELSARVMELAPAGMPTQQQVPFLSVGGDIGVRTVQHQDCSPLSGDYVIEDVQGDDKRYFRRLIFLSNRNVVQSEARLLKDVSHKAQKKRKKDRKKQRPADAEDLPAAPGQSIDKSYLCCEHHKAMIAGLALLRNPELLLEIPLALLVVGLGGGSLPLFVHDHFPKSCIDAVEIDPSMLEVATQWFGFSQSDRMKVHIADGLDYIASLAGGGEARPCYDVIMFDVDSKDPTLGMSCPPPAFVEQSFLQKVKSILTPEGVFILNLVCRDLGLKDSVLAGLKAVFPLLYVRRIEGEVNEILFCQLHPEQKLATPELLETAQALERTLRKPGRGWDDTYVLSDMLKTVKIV
inactive: vemurafenib -0.007 | [1] 0.041 | barasertib 0.008 | [2] -0.08 | volasertib -0.026 | [3] 0.053 | [4] -0.026 | [5] -0.031 | saracatinib -0.017 | sotrastaurin 0.008 | alvocidib 0.009 | Tubastatin A -0.102 | [6] 0.051 | defactinib -0.012 | [7] -0.015 | encorafenib 0.005 | [8] 0.076 | alisertib -0.02 | [9] 0.027 | gefitinib -0.031

EIF2AK2 (UniProt P19525)
UniProt P19525, sequence (P19525 whole entry, looked up): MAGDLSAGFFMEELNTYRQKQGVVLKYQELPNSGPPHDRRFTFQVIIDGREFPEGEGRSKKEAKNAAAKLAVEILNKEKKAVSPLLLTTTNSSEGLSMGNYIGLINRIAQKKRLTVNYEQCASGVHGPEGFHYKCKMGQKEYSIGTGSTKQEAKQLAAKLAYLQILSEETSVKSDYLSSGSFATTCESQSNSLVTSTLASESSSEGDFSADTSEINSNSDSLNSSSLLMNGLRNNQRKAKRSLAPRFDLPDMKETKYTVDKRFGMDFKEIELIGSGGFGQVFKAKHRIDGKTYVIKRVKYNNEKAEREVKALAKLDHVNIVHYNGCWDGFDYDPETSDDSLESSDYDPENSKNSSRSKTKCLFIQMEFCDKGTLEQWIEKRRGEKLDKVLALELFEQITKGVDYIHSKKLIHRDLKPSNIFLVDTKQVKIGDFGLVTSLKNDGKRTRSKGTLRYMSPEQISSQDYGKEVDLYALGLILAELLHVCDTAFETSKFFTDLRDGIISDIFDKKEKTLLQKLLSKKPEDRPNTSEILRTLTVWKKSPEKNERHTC
inactive: vemurafenib 0.025 | [1] 0.012 | barasertib -0.038 | [2] -0.09 | volasertib -0.03 | [3] -0.008 | [4] -0.081 | [5] 0.067 | saracatinib -0.011 | sotrastaurin 0.007 | alvocidib 0.004 | Tubastatin A -0.099 | [6] 0.091 | defactinib 0.049 | [7] 0.083 | encorafenib 0.087 | [8] 0.153 | alisertib 0.003 | [9] 0.029 | gefitinib -0.055

FYCO1 isoform 4 (UniProt Q9BQS8)
UniProt Q9BQS8, sequence (Q9BQS8 whole entry, looked up): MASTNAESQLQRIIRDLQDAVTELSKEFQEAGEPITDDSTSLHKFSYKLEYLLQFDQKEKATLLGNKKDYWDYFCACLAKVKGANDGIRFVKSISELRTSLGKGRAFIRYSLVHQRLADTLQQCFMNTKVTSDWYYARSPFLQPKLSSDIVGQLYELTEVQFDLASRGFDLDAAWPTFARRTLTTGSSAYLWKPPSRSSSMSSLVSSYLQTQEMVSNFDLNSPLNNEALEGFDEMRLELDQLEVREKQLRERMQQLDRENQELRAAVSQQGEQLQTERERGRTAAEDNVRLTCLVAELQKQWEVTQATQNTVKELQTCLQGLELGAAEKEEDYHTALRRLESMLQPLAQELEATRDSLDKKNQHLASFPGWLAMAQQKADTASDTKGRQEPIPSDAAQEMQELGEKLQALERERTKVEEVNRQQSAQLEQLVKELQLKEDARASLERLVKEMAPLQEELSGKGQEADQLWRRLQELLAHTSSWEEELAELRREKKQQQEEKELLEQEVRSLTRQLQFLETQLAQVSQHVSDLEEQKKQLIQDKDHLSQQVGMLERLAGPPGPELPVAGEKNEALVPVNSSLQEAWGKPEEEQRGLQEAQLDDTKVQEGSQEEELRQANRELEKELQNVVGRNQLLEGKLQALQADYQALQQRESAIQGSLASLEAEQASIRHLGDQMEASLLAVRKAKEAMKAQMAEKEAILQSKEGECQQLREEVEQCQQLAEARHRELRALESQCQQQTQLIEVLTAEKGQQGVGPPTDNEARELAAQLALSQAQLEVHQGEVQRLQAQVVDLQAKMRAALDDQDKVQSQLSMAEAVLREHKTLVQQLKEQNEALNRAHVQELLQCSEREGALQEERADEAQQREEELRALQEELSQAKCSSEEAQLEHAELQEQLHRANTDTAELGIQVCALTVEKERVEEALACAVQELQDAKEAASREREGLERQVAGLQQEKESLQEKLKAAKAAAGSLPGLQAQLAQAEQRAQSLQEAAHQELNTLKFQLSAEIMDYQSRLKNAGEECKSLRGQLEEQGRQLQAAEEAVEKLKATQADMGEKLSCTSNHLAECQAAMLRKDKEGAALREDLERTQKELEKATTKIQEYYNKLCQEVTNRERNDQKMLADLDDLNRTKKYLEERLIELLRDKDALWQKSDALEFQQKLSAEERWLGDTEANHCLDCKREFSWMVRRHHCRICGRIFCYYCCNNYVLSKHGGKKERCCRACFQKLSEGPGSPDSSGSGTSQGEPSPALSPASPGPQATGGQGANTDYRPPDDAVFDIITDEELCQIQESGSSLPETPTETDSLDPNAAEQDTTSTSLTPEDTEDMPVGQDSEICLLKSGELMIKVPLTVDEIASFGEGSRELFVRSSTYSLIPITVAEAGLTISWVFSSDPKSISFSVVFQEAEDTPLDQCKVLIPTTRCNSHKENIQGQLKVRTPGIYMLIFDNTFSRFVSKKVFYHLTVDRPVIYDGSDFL
inactive: vemurafenib 0.024 | [1] 0.019 | barasertib 0.045 | [2] 0.027 | volasertib -0.004 | [3] 0.031 | [4] -0.104 | [5] 0.063 | saracatinib 0.04 | sotrastaurin 0 | alvocidib -0.052 | Tubastatin A 0 | [6] -0.001 | defactinib -0.002 | [7] -0.006 | encorafenib 0.033 | [8] 0.024 | alisertib 0.018 | [9] 0.018 | gefitinib 0.016

EP300 (UniProt Q09472)
inactive: vemurafenib -0.018 | [1] -0.01 | barasertib 0.007 | [2] -0.006 | volasertib -0.042 | [3] -0.009 | [4] -0.151 | [5] 0.058 | saracatinib 0.027 | sotrastaurin -0.022 | alvocidib -0.098 | Tubastatin A 0.035 | [6] -0.026 | defactinib 0.066 | [7] 0.006 | encorafenib 0.031 | [8] 0.105 | alisertib -0.121 | [9] -0.056 | gefitinib -0.054

FECH isoform 2 (UniProt P22830)
UniProt P22830, sequence (P22830 whole entry, looked up): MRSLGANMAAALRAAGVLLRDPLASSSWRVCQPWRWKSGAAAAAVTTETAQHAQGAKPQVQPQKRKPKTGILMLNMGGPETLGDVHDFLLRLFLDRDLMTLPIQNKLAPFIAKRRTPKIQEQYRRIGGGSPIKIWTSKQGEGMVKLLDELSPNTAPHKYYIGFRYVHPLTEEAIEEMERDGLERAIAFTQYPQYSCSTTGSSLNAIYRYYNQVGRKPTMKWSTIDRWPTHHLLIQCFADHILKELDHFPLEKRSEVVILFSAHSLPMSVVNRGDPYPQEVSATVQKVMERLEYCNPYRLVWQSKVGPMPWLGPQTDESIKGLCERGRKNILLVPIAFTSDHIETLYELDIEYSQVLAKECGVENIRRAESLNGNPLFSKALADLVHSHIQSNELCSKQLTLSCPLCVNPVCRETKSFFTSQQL
inactive: vemurafenib 0.363 | barasertib -0.082 | [2] 0.477 | volasertib 0.078 | [3] -0.03 | [4] 0.128 | [5] 0.699 | saracatinib -0.287 | sotrastaurin 0.014 | alvocidib 0.028 | Tubastatin A -0.123 | [6] 0.485 | defactinib -0.056 | [7] 0.664 | encorafenib -0.064 | [8] -0.091 | alisertib -0.191 | [9] 0.225 | gefitinib 0.503
active: [1] -0.891

DST (UniProt Q03001)
inactive: vemurafenib 0.23 | [1] 0.021 | barasertib 0.083 | [2] 0.021 | volasertib -0.045 | [3] -0.073 | [4] -0.174 | [5] 0.076 | saracatinib 0.052 | sotrastaurin -0.024 | alvocidib -0.047 | Tubastatin A 0.033 | [6] -0.003 | defactinib -0.094 | [7] 0.114 | encorafenib 0.018 | [8] 0.048 | alisertib 0.003 | [9] 0.033 | gefitinib 0.046

From the supplement of paper PMC10849652
